# Screens as filed in PubChem BioAssay.
# A selection: hits, their analogues and other compounds. The true share with any hit is near 3.4%.
# TEAD-YAP inh = TEAD-YAP interaction inhibition | HEK-TIYL cells, TEAD-Gal4/YAP UAS-luciferase luminescence | inhibition, % at 9.12 µM | actives 1.4% (n = 640,000) | AID 1259422; in the data active = inhibition above about 32%;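 also: 0% = median of test compound wells and 100% = reference inhibitor wells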
# GPR151 ag = activators of human GPR151; Q8TDV0; PathHunter beta-arrestin GPR151 cells, luminescence; activation, % at 11.2 µM; actives 1% (n = 650,000); in the data active = activation above about 4.9%;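 also: 0% = median of compound wells and 100% = cells with positive control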
# MITF primary = blocks human microphthalmia-associated transcription factor | O75030 | AlphaScreen MITF homodimerization, bead proximity signal | inhibition, % at 2.6 µM | actives 0.91% (n = 650,000); in the data active = inhibition above about 50%;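 also: 0% = vehicle wells with protein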
# FBW7 act = activators of human E3 ligase FBW7 | normalized activity (activation), % at 26.1 µM | AlphaScreen FBW7–phospho-cyclin E peptide binding, activator screen | Q969H0 | actives 0.13% (n = 650,000) | AID 1259310; in the data active = normalized activity above about 1.9%;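 also: purified mutant Fbw7 with reduced substrate affinity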
# Target sequence (Q969H0 whole entry, looked up): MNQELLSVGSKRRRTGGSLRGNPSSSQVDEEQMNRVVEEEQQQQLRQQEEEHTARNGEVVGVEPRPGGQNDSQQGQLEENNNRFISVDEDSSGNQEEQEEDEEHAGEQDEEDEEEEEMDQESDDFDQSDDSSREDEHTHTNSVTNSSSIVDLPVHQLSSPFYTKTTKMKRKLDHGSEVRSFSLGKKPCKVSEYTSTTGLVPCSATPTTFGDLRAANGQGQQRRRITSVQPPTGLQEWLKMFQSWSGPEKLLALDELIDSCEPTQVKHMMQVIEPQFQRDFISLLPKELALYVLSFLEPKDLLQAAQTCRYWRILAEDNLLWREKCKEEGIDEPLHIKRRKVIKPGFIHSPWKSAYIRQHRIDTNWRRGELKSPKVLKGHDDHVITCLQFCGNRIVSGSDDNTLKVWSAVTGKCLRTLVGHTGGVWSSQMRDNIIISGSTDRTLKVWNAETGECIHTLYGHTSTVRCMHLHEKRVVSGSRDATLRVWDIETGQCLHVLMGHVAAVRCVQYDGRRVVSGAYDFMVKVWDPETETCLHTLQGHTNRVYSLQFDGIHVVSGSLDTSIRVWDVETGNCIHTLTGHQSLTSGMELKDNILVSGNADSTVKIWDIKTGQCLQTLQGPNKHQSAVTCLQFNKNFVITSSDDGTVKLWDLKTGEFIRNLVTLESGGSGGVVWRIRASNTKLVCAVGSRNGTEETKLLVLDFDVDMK
# GPR151 conf act = human GPR151 activation, confirmation screen; AID 1508609; activation, % at 11.2 µM; shares compounds with GPR151 ag; GPR151 PathHunter beta-arrestin cells, luminescence, 90 min; % of EA-reagent control over plate median; 6,700 tested, under 10 active;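 active = mean percent activation across replicates above the confirmation screen cutoff of 4.91%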
# GPR119 counter = activates human GPR119 in a GPR151 counter-screen. actives 0.3% (n = 6,700). shares compounds with GPR151 ag. GPR119 PathHunter beta-arrestin cells, luminescence, 90 min; 0 = compound-well median, 100 = enzyme-acceptor control. activation, % at 11.2 µM;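 active = mean percent activation in the counterscreen above 29.09%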;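 also: counterscreen on off-target GPR119 to flag nonselective hits from the GPR151 activator screen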
# Numbers without * were called inactive; · = no result shown; ! = not confirmed by another sample.
SMILES,TEAD-YAP inh,GPR151 ag,MITF primary,FBW7 act,GPR151 conf act,GPR119 counter
O=C(NC(Cc1c[nH]c2ccccc12)C(=O)Nc1ccccc1)Oc1ccccc1 (stereo unspecified),10.2,0.7,5.7,-0.1,·,·
COc1ccc(S(=O)(=O)NCCCCCC(=O)O)cc1C(=O)O,-0.1,8.8*,10.2,0.0,0.9,-3.0
COc1cccc(NC(=O)c2ccc(-c3cccc(OC)c3)nc2N(C)C)c1,-5.7,-1.8,17.1,0.3,·,·
CCC(C)NC(=O)C1=C(C)C(=O)OC12CCCCCC2 (stereo unspecified),8.4,-1.3,15.4,0.4,·,·
COc1ccccc1N(Cc1ccccc1C#N)S(=O)(=O)c1cccs1,-2.4,0.4,8.6,0.2,·,·
CCOC(=O)c1ccc(NS(=O)(=O)c2ccc(OC)c(C)c2C)cc1,9.2,2.0,-3.3,0.1,·,·
COc1cc(C(=O)NCCC(=O)NCCCN2CCOCC2)cc(OC)c1OC,0.3,0.0,11.8,0.1,·,·
COC(=O)C(C)n1c(=O)c2c(nc3n(-c4ccc(C)c(C)c4)c(C)c(C)n23)n(C)c1=O (stereo unspecified),-1.1,5.3*,4.5,-0.1,0.1,3.7
CC(C)N(CCNC(=O)c1cccc(Nc2nccc3ccccc23)c1)C(C)C,-7.1,-0.6,13.1,-0.1,·,·
O=C(Nc1nc2c(s1)CCc1ccccc1-2)c1ccco1,-25.3,0.0,-25.2,-0.2,·,·
CCOCCn1c(=O)c2c(nc3n(-c4ccccc4CC)c(C)cn23)n(C)c1=O,-4.8,0.8,-16.6,0.2,·,·
COc1ccc(OC)c(S(=O)(=O)Nc2cc3c(C(C)=O)c(C)oc3c3ccccc23)c1,-3.5,5.7*,-6.4,-0.1,-0.5,-6.4
O=S(=O)(Cc1ccc(Cl)cc1)N1CCN(Cc2ccccc2)CC1,-0.8,1.2,-0.3,0.6,·,·
Cc1ccc(-c2nnc3sc(NC(=O)CC(C)C)nn23)cc1,4.9,26.8*,-1.4,-0.1,0.7,3.7
COc1ccc(-c2csc(NC(=O)c3ccc(S(=O)(=O)N4CCCC4)cc3)n2)c(OC)c1,6.3,5.5*,6.3,0.2,1.0,19.7
O=C(CCCC(=O)Nc1ccc(Cl)cc1)Nc1ccc(Cl)cc1,4.8,14.3*,-1.1,-0.1,0.0,-6.4
Cn1c2c(c(=O)n(C)c1=O)C(NC(=O)c1ccccc1)(C(F)(F)F)C(=O)N2 (stereo unspecified),9.4,-0.2,6.9,1.2,·,·
FC(F)(F)c1ccc(Nc2nc(Nc3ccc4c(c3)OCO4)c3ncn(-c4ccsc4)c3n2)cc1,-5.3,0.1,7.4,-0.1,·,·
O=C(CCC(=O)Nc1nc(-c2cc3ccccc3oc2=O)cs1)NCCCN1CCOCC1,-25.9,-8.3,-2.6,0.2,·,·
COCCN(Cc1cccc(OC)c1)C(=O)c1nc2ccc(-c3cn[nH]c3)cc2s1,-8.8,0.9,3.8,0.2,·,·
CCOc1ccc(/C=N/NC(=O)c2ccc(Cl)cc2)cc1,-16.9,1.1,11.0,-0.1,·,·
CC1CCCCN1c1ncccc1C(=O)NC1CCCC1 (stereo unspecified),-3.8,6.4*,30.4,0.1,1.4,4.1
Nc1nc(NCc2nc3ccccc3[nH]2)cc(-c2csc3ccccc23)n1,-11.7,5.6*,-6.7,0.0,0.4,-2.3
CSCC(=O)NCC1Cc2cccc(-c3ccncc3)c2O1 (stereo unspecified),-0.1,1.4,-0.9,-0.1,·,·
CC(C)CCNC(=O)NC(=O)COC(=O)c1cc2ccccc2oc1=O,-3.6,11.8*,19.1,0.2,-0.1,5.2
SMILES,TEAD-YAP inh,GPR151 ag,MITF primary,FBW7 act,GPR151 conf act,GPR119 counter
CN(C)CCN1CN(CCN(C)C)CN(CCN(C)C)C1,-1.6,3.2,-8.3,0.0,·,·
COc1ccc(OC)c(CN2CCN(CC3CC4C=CC3C4)CC2)c1 (stereo unspecified),-6.0,0.2,34.6,-0.1,·,·
COCCNS(=O)(=O)c1ccc(OC)c(I)c1,2.8,9.4*,-10.1,-0.1,0.8,9.0
CC(C)CSc1nnc(CCNC(=O)CSc2ccccn2)n1C,-6.7,-0.3,-24.6,0.1,·,·
COc1cccc(CC(=O)Nc2nc3ccccc3[nH]2)c1,-5.4,5.6*,4.2,0.0,-0.4,-5.9
Nc1nonc1-c1nc2ccccc2n1CC(=O)Nc1ccc(F)c(Cl)c1,-3.6,-0.9,-7.4,0.0,·,·
CC(=O)N(C)c1ccc(NC(=O)c2ccco2)cc1,-27.3,5.3*,8.1,0.0,-0.7,-5.9
O=C(CSc1ccc(-c2ccc(F)cc2)nn1)NC1CCCC1,-1.5,-0.8,-18.5,-0.2,·,·
COc1cc(OC)cc(C(=O)NNC(=S)NCc2ccco2)c1,-1.7,7.2*,6.1,0.1,-0.9,-13.0
COc1cc(CNC(=O)CCCC/C=C/C(C)C)ccc1O,-12.1,7.6*!,-7.4,0.1,0.1,-5.9
COc1ccc(CNC(=O)C2CCN(c3nc4ccccc4n4cccc34)CC2)cc1,-5.6,7.5*,-12.7,-0.2,-0.6,-1.3
CC(C)(C)c1ccc(C(=O)NC(CC(=O)O)c2cccc([N+](=O)[O-])c2)cc1 (stereo unspecified),9.7,0.4,2.1,-0.1,·,·
CCOC(=O)c1ccc(-n2c(N)c(C(=O)N3CCCCC3)sc2=S)cc1,-3.8,-1.3,21.9,-0.2,·,·
COc1ccc(CNC(=O)c2noc(C)c2[N+](=O)[O-])cc1,8.6,5.0*,7.8,-0.1,-0.4,4.5
O=C(c1cc(Cl)ccc1Cl)N(CCn1cccn1)c1nc2c(F)cccc2s1,-7.5,6.1*,-0.2,0.0,0.4,0.4
Cn1c(-c2ccc(Br)cc2)cnc1NCc1cccnc1,2.2,-0.1,25.9,0.6,·,·
Cc1ccc(N2C(=O)C(Cl)=C(N3CCCCC3)C2=O)cc1,7.0,7.5*,-11.6,0.3,-0.6,-2.3
CC(C)c1nnc2n1CCN(C(=O)c1cc(=O)c3ccccc3o1)CC2,-21.9,7.3*,3.1,0.0,1.2,1.7
COc1ccc2[nH]c(=O)c(=O)[nH]c2c1,11.8,1.0,34.9,0.0,·,·
CCOC(=O)C(=O)Nc1ccc2nc3n(c(=O)c2c1)CCCCC3,2.0,5.4*,-22.2,0.3,0.0,-6.5
O=C(CN1CCN(C(c2ccccc2)c2ccccc2)CC1)NCc1cccs1,-4.9,-0.5,35.0,-0.3,·,·
O=C(O)c1ccccc1Nc1nc(N2CCOCC2)nc(N2CCOCC2)n1,-40.9,9.0*,-2.8,0.0,-0.9,-12.8
Brc1ccccc1CN1CCC(N2CCOCC2)CC1,0.5,-0.9,25.3,-0.1,·,·
CCOC(=O)N1CCN(C(=O)CN(c2ccccc2Br)S(C)(=O)=O)CC1,2.4,7.6*,14.3,0.1,0.6,-5.5
CCOc1ccccc1OC(=O)c1ccc(OC)cc1,6.5,-1.3,14.0,0.5,·,·
CCOc1ccc2cc(S(=O)(=O)NCc3ccccc3)ccc2c1,8.3,5.2*,6.7,-0.1,0.3,6.1
